From PubChem BioAssay (NCATS)
Inconclusive results are not listed. Active and inactive are the calls of the source. Unless noted, calls follow the shape of the dose curve; as a rule, active = well fitted curve in the direction sought with a large enough effect; inconclusive = small, poorly fitted or top-dose-only effect, or another doubt; inactive = no such curve, though single readings can be large; an effect the other way counts as inactive or inconclusive.

What was measured:
[1] = biological target: Glutaminase kidney isoform, mitochondrial (Homo sapiens) (UniProt O94925); assay: qHTS for Inhibitors of Glutaminase (GLS): LOPAC Validation (AID 624146); also: nearly all actives have a fitted effect of over 60% in size; also: potency is read from the fitted curve at half-maximal effect
Glutaminase kidney isoform, mitochondrial (Homo sapiens), sequence (O94925 whole entry, looked up, canonical isoform): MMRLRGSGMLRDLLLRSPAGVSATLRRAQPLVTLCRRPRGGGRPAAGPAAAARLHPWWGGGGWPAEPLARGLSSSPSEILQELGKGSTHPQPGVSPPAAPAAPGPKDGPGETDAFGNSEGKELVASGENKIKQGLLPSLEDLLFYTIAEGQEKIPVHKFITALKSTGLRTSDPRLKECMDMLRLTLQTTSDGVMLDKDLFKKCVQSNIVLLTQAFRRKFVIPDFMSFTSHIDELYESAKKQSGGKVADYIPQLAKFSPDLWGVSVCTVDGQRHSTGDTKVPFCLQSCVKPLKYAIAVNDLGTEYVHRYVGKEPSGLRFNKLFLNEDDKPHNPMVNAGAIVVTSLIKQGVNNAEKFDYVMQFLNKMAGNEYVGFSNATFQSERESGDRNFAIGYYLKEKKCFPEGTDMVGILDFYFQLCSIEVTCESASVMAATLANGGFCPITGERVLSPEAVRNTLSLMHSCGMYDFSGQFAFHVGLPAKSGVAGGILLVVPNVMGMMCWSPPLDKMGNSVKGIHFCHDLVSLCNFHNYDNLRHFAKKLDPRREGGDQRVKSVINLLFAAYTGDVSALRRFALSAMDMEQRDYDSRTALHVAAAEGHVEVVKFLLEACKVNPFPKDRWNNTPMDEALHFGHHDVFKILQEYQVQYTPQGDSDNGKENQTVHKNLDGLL
How it was run: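 Read-out is an Amplex red fluorescence increase coupled through glutamate oxidase and HRP, measured before and after 30 min room-temperature incubation. hKGA is in 45 mM KH2PO4 (pH 8.2) with 0.02% Tween-20; glutamine added as 1mM solution.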

[2] = qHTS of Trypanosoma Brucei Inhibitors: LOPAC Validation (AID 624147); also: potency is read from the fitted curve at half-maximal effect
How it was run: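 Readout: single end-point luminescence (Kinase-Glo Plus, 10 min). Reaction conditions were TbPYK/substrate plus 130 uM ADP, 45 min at RT, pH 7.2 TEA buffer. No-enzyme wells served as controls, and data were normalized before concentration-response fitting.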

[3] = biological target: Glucagon-like peptide 1 receptor (Homo sapiens) (UniProt P43220); assay: qHTS of GLP-1 Receptor Agonists: LOPAC Validation (AID 624148);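 also: luminescence from a luciferase reporter switched on by cAMP; higher luminescence signal means agonism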
Glucagon-like peptide 1 receptor (Homo sapiens), sequence (P43220 whole entry, looked up): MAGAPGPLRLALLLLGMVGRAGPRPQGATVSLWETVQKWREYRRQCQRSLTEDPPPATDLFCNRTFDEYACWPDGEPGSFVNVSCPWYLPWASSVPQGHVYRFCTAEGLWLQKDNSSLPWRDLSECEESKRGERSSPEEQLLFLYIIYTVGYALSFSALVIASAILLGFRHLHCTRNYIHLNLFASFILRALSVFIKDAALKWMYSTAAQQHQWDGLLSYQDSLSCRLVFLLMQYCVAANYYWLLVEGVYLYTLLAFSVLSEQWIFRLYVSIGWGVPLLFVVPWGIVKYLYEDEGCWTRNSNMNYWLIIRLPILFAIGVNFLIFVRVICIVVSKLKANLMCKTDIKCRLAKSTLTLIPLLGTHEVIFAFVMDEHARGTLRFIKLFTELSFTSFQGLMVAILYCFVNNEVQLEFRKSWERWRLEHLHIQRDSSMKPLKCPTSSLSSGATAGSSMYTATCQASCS
How it was run: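 Agonism scored as increased luciferase luminescence driven by cAMP in HEK293 clones carrying GLP-1R. Cells settled 12 hours, received compound for 4-6 hr at 37 deg C, 5% CO2, and were read after 12 min detection reagent at RT.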

[4] = qHTS of Nrf2 Activators: LOPAC Validation (AID 624149)
How it was run: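 Following overnight seeding in 5% FBS OPTI-MEM, AREc32_Fluc cells receive compounds for a 24 hr incubation at 37 deg C with 5% CO2. Steady-Glo is added, and after 30 min at RT luminescence is recorded.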

[5] = HTS Assay for Allosteric Antagonists of the Human D2 Dopamine Receptor: Hit Validation in HTRF (AID 624455); also: potency is read from the fitted curve at half-maximal effect;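 also: stable D1 dopamine receptor cell line scored for blocking the D1 response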
How it was run: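 Validation of hits used D1 receptor stably expressed in cells with HTRF detection of response inhibition; origin screen measured calcium flux following EC80 dopamine in a force-coupled, inducible Hek293 Trex D2 cell line.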

[6] = biological target: Voltage-gated inwardly rectifying potassium channel KCNH2 (Homo sapiens) (UniProt Q12809); assay: qHTS Assay for Small Molecule Inhibitors of the Human hERG Channel Activity (AID 588834);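 also: lower thallium flux fluorescence means stronger hERG block; nearly all actives have a fitted effect of over 50% in size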; also: potency is read from the fitted curve at half-maximal effect
Voltage-gated inwardly rectifying potassium channel KCNH2 (Homo sapiens), sequence (Q12809 whole entry, looked up): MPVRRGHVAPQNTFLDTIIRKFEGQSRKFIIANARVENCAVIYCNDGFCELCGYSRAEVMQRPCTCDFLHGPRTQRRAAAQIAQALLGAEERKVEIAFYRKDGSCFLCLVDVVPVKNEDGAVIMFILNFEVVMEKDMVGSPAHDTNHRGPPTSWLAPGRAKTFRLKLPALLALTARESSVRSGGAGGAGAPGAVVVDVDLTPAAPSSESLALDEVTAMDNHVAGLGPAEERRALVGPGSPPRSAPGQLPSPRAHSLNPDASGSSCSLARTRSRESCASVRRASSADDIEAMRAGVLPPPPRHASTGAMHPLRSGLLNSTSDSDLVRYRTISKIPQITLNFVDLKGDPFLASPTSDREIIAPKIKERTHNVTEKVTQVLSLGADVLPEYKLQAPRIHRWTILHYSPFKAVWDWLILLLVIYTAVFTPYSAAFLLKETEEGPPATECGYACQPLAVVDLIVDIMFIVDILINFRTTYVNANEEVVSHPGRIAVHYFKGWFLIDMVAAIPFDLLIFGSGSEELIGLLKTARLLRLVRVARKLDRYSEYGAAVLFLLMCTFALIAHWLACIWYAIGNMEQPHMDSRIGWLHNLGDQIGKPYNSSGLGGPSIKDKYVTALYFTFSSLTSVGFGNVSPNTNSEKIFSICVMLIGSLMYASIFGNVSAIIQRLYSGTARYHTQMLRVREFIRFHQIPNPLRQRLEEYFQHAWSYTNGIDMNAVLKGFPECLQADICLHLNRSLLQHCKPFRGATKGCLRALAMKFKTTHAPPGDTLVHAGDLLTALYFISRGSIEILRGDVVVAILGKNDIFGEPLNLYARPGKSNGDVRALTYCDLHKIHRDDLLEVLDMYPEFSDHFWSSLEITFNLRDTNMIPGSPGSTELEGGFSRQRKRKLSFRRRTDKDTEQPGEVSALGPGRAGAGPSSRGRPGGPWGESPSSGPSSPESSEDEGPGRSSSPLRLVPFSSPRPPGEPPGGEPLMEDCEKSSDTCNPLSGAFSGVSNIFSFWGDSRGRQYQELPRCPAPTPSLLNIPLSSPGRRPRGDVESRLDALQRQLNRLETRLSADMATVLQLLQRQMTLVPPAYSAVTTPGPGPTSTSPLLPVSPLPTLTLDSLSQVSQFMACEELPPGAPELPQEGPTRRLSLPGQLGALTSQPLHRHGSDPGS
How it was run: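 Thallium-flux (FluxOR) read-out on FDSS: fluorescence read 10 s before and 2 min after stimulation buffer. hERG-BacMam-transduced U2OS cells, compound exposure about 10 min. AC50 by standard Hill equation.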

[7] = S16 Schwann cell viability assay (CellTiter-Glo assay) (AID 624031);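 also: native untransfected S16 rat Schwann cells; cellular ATP luminescence as a viability measure; series mostly up to about 58 µM; nearly all actives have a fitted effect of over 70% in size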
How it was run: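 Parental S16 cells, 24 h compound, 37 °C. ATP-luminescence viability; DMSO = 0% activity, empty wells as reference; curves classified by fit quality and efficacy.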

[8] = S16 Schwann cell PMP22 intronic element firefly luciferase assay (AID 624032); also: series mostly up to about 58 µM; nearly all actives have a fitted effect of over 30% in size
How it was run: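 Luciferase reporter of PMP22 intronic-element expression in stably transfected S16 rat Schwann cells, read by ONE-Glo luminescence after 24 h compound exposure at 37 C. Activity scaled between DMSO (0%) and positive-control PTC124; concentration-effect curves quality-classified.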

[9] = biological target: Luciferin 4-monooxygenase (Photinus pyralis) (UniProt P08659); assay: Biochemical firefly luciferase enzyme assay for NPC (AID 624030);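 also: purified P. pyralis luciferase at 10 nM with luciferin and ATP substrate; series mostly up to about 59 µM; nearly all actives have a fitted effect of over 70% in size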
Luciferin 4-monooxygenase (Photinus pyralis), sequence (P08659 whole entry, looked up): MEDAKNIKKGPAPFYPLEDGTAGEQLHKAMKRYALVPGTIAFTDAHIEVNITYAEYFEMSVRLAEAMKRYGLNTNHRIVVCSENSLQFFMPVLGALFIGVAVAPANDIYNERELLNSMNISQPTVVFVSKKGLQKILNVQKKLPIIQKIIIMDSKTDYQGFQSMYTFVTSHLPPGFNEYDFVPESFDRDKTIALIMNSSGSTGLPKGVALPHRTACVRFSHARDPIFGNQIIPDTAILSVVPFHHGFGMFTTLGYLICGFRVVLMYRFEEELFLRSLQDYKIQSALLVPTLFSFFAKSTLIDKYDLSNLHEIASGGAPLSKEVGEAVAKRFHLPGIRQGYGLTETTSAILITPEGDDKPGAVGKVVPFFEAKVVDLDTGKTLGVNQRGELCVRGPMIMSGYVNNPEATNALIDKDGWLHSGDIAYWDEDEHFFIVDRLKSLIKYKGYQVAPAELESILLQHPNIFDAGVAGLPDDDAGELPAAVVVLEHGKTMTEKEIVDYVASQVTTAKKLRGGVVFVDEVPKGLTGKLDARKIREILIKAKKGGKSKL
How it was run: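 Direct inhibition of firefly luciferase enzyme (10 nM final, 50 mM Tris Acetate) assessed by luminescence within 5 minutes. Percent activity scaled between DMSO and PTC124 positive control, with concentration-effect curves classified by fit quality and response.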

[10] = S16 Schwann cell PMP22 intronic element beta-lactamase assay (AID 624044; calls by dose curve; also: nearly all actives have a fitted effect of over 15% in size)
How it was run: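 Beta-lactamase reporter under a PMP22 intronic regulatory element in stable S16 rat Schwann cells; 24 h compound exposure. 460 nm blue signal normalized between DMSO (0%) and potassium clavulanate, with 535 nm FRET tracking viability; curves classed by r2 and response.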

Measured: Potency

CCCOC(=O)c1c(-c2ccccc2)nc(CC)c(C(=O)SCC)c1CCC
inactive: [1] | [2] | [3] | [4] | [5]

NC1CONC1=O (centres undefined)
inactive: [6] | [2] | [3] | [5]

C=CCN1CCc2c(cc(O)c(O)c2Br)[C@@H](c2ccccc2)C1
inactive: [2] | [4]
active: [6] 7.08 µM

NC1CCN(O)C1=O (centres undefined)
inactive: [6] | [2] | [3] | [4] | [5]

CCCCC[C@H](CC(=O)NO)C(=O)N[C@H](C(=O)N1CCC[C@H]1CO)C(C)C
inactive: [6] | [2] | [4] | [5]

NC/C=C\C(=O)O
inactive: [6] | [2] | [5]

CC(C)NC[C@H](O)COc1ccc(CC(N)=O)cc1
inactive: [7] | [8] | [1] | [3] | [4]

CC(C)(CO)Cc1cc(C(C)(C)C)c(O)c(C(C)(C)C)c1
active: [1] 1.78 µM
inactive: [2] | [3] | [4] | [5]

Nc1ncnc2c1nc(Sc1ccc(Cl)cc1)n2[C@H]1OC2COP(=O)(O)O[C@@H]2C1O (some centres undefined)
inactive: [1] | [2] | [3] | [4]

CCCCCCCCCCCCCCCCCCOC[C@H](COP(=O)([O-])OCC[N+](C)(C)C)OC
not listed: [6]
inactive: all other assays above

N[C@H](C(=O)O)[C@H](Cc1ccccc1)C(=O)O
inactive: [1] | [2] | [3] | [4]

NC(=O)CNCCC(c1ccccc1)c1ccccc1
inactive: [1] | [2] | [3] | [4] | [5]

O=C(N[C@@H](Cc1ccccc1)C(=O)CCl)OCc1ccccc1
inactive: [1] | [2] | [3] | [4] | [5]

N=S(=O)(O)Cc1noc2ccccc12
inactive: [1] | [2] | [3] | [4] | [5]

COc1ccc(-c2cc3ncc(C)n3c(Nc3ncccc3C(N)=O)n2)cc1OC
inactive: [1] | [2] | [3] | [4] | [5]

CC1CCN(CC[C@H]2CCCN2S(=O)(=O)c2cccc(O)c2)CC1
inactive: [1] | [2] | [3] | [5]

Cc1cc(Cn2cnc3c2C[C@@H](C(=O)O)N(C(=O)C(c2ccccc2)c2ccccc2)C3)ccc1N
inactive: [1] | [2] | [3] | [4] | [5]

O=C1Nc2ccc(I)cc2/C1=C/c1cc(Br)c(O)c(Br)c1
inactive: [1] | [2] | [3] | [4] | [5]

C[C@H]1CC2C3CCC4=CC(=O)C=C[C@]4(C)[C@@]3(Cl)[C@@H](O)C[C@]2(C)[C@@]1(O)C(=O)CO (some centres undefined)
inactive: [1] | [2] | [3] | [4] | [5]

CC(=O)SC1CC2=CC(=O)CC[C@]2(C)C2CC[C@@]3(C)C(CC[C@@]34CCC(=O)O4)C12 (some centres undefined)
inactive: [1] | [2] | [3] | [4] | [5]

Cc1cccc(C)c1OCC(N)C(C)C (centres undefined)
inactive: [1] | [2] | [3] | [4] | [5]

N=C(N)c1ccc(OCCCCCOc2ccc(C(=N)N)cc2)cc1 (tested in a mixture with another compound)
inactive: [1] | [2] | [3] | [5]

CC(C)[C@@H]1CC[C@@H](C)C[C@@H]1P(=O)(c1ccccc1)c1ccccc1
inactive: [1] | [2] | [3] | [4] | [5]

C=C1C[C@@]23CC[C@H]4[C@@](C)(CCC[C@@]4(C)C(=O)OC4OC(CO)C(O)C(O)C4O)[C@@H]2CC[C@]1(OC1OC(CO)C(O)C(O)C1OC1OC(CO)C(O)C(O)C1O)C3 (some centres undefined)
inactive: [1] | [2] | [3] | [4] | [5]

CC(/C=C/c1cccc(Oc2ccc(F)cc2)c1)N(O)C(N)=O (centres undefined)
active: [1] 1.78 µM
inactive: [2] | [3] | [4] | [5]

O=C(O)C1=CCCN(CCON=C(c2ccccc2)c2ccccc2)C1
inactive: [1] | [2] | [3] | [4] | [5]

O=c1cc(-c2ccccc2)[nH]c2nc(Cl)ccc12
inactive: [1] | [2] | [3] | [4] | [5]

O=c1[nH]c(=S)[nH]c(-c2ccccc2)c1Cc1c(O)ccc2ccccc12
inactive: [2] | [3] | [4] | [5]
active: [1] 8.91 µM

C=C1C[C@@]23CC[C@H]4[C@@](C)(CCC[C@@]4(C)C(=O)O)[C@@H]2CC[C@]1(O)C3
inactive: [1] | [2] | [3] | [4] | [5]

CCCCCCCCCCC(C)(C)C(=O)Nc1c(OC)cc(OC)cc1OC
inactive: [1] | [2] | [3] | [4] | [5]

Oc1ccc(/C=C/c2ccc(/C=C/c3ccc(O)cc3)c(Br)c2)cc1
active: [1] 7.08 µM
inactive: [2] | [3] | [4] | [5]

c1ccc2c(c1)CCC[C@H]2Nc1nc2ccccc2[nH]1
inactive: [1] | [2] | [3] | [4] | [5]

CC(=O)O[C@H]1Cc2ccccc2N(C(N)=O)c2ccccc21
inactive: [1] | [2] | [3] | [4] | [5]

CCCn1c(=O)c(C)cn2nc(N)nc12
inactive: [1] | [2] | [3] | [4] | [5]

COc1ccc(CCn2nnnc2C2(c3ccc(C)cc3)CC2)cc1
inactive: [1] | [2] | [3] | [4] | [5]

CN(CC[C@@H](Oc1ccc(C(F)(F)F)cc1)c1ccccc1)CC(=O)O
inactive: [1] | [2] | [3] | [4] | [5]

CCC1(O)CC2CN(CCc3c([nH]c4ccccc34)[C@@](C(=O)OC)(c3cc4c(cc3OC)N(C)C3[C@]45CCN4CC=C[C@@](CC)([C@@H](OC(C)=O)[C@]3(O)C(=O)OC)[C@H]45)C2)C1 (some centres undefined)
inactive: [2] | [3] | [4] | [5]
active: [1] 8.91 µM

O=C(O)CCC/C=C\C[C@@H]1[C@@H](/C=C/[C@H](O)C2Cc3ccccc3C2)[C@@H](F)C[C@@H]1O
inactive: [1] | [2] | [3] | [4] | [5]

N=C(N)c1ccccc1
inactive: [1] | [2] | [3] | [4] | [5]

NCCNS(=O)(=O)c1cccc2c(Cl)cccc12
inactive: [1] | [2] | [3] | [4] | [5]

O=c1cc(-c2ccccc2F)[nH]c2cc3c(cc12)OCO3
inactive: [1] | [2] | [3] | [5]

COc1cc(N)c(Cl)cc1C(=O)OCCN1CCCCC1
inactive: [1] | [2] | [3] | [4] | [5]

NC(Cc1cccc(-c2ccccc2CP(=O)(O)O)c1)C(=O)O (centres undefined)
inactive: [1] | [2] | [3] | [4] | [5]

CC(=O)N[C@@H](Cc1c[nH]c2ccccc12)C(=O)OCc1cc(C(F)(F)F)cc(C(F)(F)F)c1
inactive: [1] | [2] | [3] | [4] | [5]

COc1cc(CNC(=O)CCCCCCC(C)C)ccc1O
active: [1] 3.16 µM
inactive: [2] | [3] | [4] | [5]

COc1cc(/C=C(\C#N)C(=O)Nc2nnc(C(F)(F)F)s2)ccc1OCc1ccc(C(F)(F)F)cc1C(F)(F)F
inactive: [1] | [2] | [3] | [4] | [5]

NCC(O)C1CCCCCCC1 (centres undefined)
inactive: [1] | [2] | [3] | [4] | [5]

CCCCCC[C@@H]([C@@H](C)O)n1cnc2c(N)ncnc21
inactive: [1] | [2] | [3] | [4] | [5]

O=c1ccc2c(OCCCCc3ccccc3)c3ccoc3cc2o1
inactive: [1] | [2] | [3] | [4] | [5]

CN1CCCC1CCOC(C)(c1ccccc1)c1ccc(Cl)cc1 (centres undefined)
inactive: [1] | [2] | [5]

CN(C)CCCc1cc(C(=O)Nc2ccc(-c3ccncc3)cc2)ccc1O
inactive: [1] | [2] | [4]

NC1(C(=O)O)CC1
inactive: [1] | [2] | [4] | [5]

CC[n+]1c(/C=C/C=C2/N(C)c3ccccc3C2(C)C)sc2ccccc21
inactive: [3] | [4] | [5]
active: [1] 11.2 µM

CCCCCCN(CCCCCC)C(=O)Cc1c(-c2ccc(F)cc2)[nH]c2ccccc12
inactive: [2] | [5]

Nc1nc2c(cnn2CCc2ccccc2)c2nc(-c3ccco3)nn12
inactive: [1] | [2] | [3] | [5]

S=C(S)N1CCCC1
inactive: [4] | [5]
active: [1] 12.6 µM | [2] 23.9 µM

CN(C)CCC(c1ccc(Br)cc1)c1ccccn1 (centres undefined)
inactive: [3] | [4] | [5]

O=c1onc2n1-c1cc(Br)ccc1OC2
inactive: [1] | [3] | [4] | [5]

O=c1oc(Cl)c(Cl)c2ccccc12
inactive: [1] | [2] | [3] | [5]

CN1Cc2sccc2C(c2ccc(O)c(O)c2)C1 (centres undefined)
inactive: [3] | [4]
active: [5] 0.0164 µM

CC(C)(C)c1ccc(/C=C/C(=O)Nc2ccc3c(c2)OCCO3)cc1
inactive: [1] | [2] | [5]
